Bioassay records deposited in PubChem by ICCB-Longwood Screening Facility, Harvard Medical School.
PV pol inh: poliovirus RdRp elongation inhibitors, primary screen, biochemical, fluorescence polarization, total intensity; Genome polyprotein (Poliovirus type 1 (strain Mahoney)), P03300; poliovirus polymerase elongation; active compounds read low; 150,000 tested, 0.66% active; % elongation, % (compound at 16.7 µg/mL); in the data active = % elongation below about 90%
AID504770: growth inhibition of E. coli YBA685, primary screen, V. cholerae RctB inhibitors; E. coli YBA685 rctB-dependent plasmid, OD600 growth, 3 h; active compounds read low; z-score (no concentration beside the values); 130,000 tested, 0.27% active; in the data active = z-score below about -2, passing the limit was not always enough
Mtb MenB inh: M. tuberculosis MenB inhibitors, primary screen, biochemical, absorbance; 1,4-dihydroxy-2-naphthoyl-CoA synthase (Mycobacterium tuberculosis (strain ATCC 25618 / …; 100,000 tested, 0.43% active; AID 540299, 2011; inhibition, % (no concentration beside the values); MenB enzyme assay, absorbance read-out; in the data active = inhibition above about 21%, passing the limit was not always enough
Mtb MbtI inh: MbtI salicylate synthase inhibitors, primary screen, biochemical, fluorescence intensity; purified MbtI enzyme, fluorescence intensity read-out; inhibition, % (no concentration beside the values); 100,000 tested, 0.89% active; in the data active = inhibition mostly above about 56%, no sharp cut-off; inactive = mostly below about 77%
Target sequence (P9WFX0 whole entry, looked up): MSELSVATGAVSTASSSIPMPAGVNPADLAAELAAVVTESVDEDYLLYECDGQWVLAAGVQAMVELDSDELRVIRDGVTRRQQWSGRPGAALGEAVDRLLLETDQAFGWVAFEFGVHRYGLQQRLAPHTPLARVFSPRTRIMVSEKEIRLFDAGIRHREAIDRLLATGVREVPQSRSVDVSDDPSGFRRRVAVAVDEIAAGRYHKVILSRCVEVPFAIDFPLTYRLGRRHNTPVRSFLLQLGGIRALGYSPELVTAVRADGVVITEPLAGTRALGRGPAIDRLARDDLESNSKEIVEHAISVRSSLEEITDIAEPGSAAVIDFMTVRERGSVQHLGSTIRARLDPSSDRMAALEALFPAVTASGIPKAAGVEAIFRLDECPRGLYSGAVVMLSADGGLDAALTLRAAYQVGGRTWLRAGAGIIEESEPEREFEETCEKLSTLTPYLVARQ
* marks the source's active call; other numbers are inactive results; i = inactive; . = no result shown; ! = not active in a repeat. Most compounds without a hit are left out; they make up all but 1.4% or so of the library.

SMILES	PV pol inh	AID504770	Mtb MenB inh	Mtb MbtI inh
CN(C)S(=O)(=O)c1ccc(=S)[nH]c1	96	-0.75	-53	95*
O=C(NC1CCCCC1)[C@H]1CCCC[C@H]1C(=O)O	.	-0.2	.	.
C=CCN1C(=O)/C(=C\c2ccc(OCc3ccccc3C#N)cc2)C(=O)NC1=S	102	-0.35	-56	74*
Cc1nnc(N2C(=O)C(=O)/C(=C(/O)c3ccc(OC(C)C)cc3)C2c2ccco2)s1 (configuration not stated)	101	0.2	-90	-1
Nc1ccc2c(c1)C(=O)N(CC1CCCO1)C2=O (configuration not stated)	98	-0.7	-54	-37
Cc1ccc(OC(=O)C23CC4CC(CC(C4)C2)C3)cn1	101	0.95	42*	15
CC(C)(C)Sc1ccc(C(=O)O)s1	.	-0.3	.	57*
CCOC(=O)c1sc(Br)nc1C	.	0.95	.	.
Cc1cc(C(=O)CC#N)c(C)n1-c1cccc(C(F)(F)F)c1	104	0.45	.	-1
Cn1cccc1C(=O)NC(=O)CSc1nc2ncc(Cl)cc2[nH]1	103	-1.1	-28	-4
C=CCN1C(=O)/C(=C\c2ccc(OC)cc2)C(=O)NC1=S	99	-0.8	-160	95*
C#CCN1C(=O)C2(C(C(=O)OCC)=C(N)Oc3ccccc32)C2=C1CC(C)(C)CC2=O (configuration not stated)	104	-0.7	-51	-6
NC(=O)C1CCN(Cc2ccccc2)CC1	100	-0.1	-1	-14
CCOC(=O)c1cc(-c2ccc(OC)c(S(=O)(=O)N3CCCc4ccccc43)c2)on1	101	0.9	-27	-2
N#CC1=C(S)NC(=O)CC1c1ccco1 (configuration not stated)	79*	-0.35	-39	6
COc1ccc(C2CC(=O)N3CN(C4CCCCC4)CSC3=C2C#N)c(OC)c1 (configuration not stated)	54*	.	.	.
O=C(CSc1cccc[n+]1[O-])c1ccccc1F	98	1.1	-46	22
Cc1ccc(N2C(=O)N(Cc3cc(=O)n4ccsc4n3)C(=O)C2C)cc1 (configuration not stated)	110	0.4	5	22
CN(Cc1ccco1)c1nc(-c2ccc(Cl)cc2)nc2ccccc12	101	-0.5	-50	118
Cc1cc(C)cc(OCc2cc(=O)n3c4c(sc3n2)CCCC4)c1	78*	.	.	.
C=CCn1c(C)cc(C(=O)CSc2nnc3ccccn23)c1C	103	0.2	.	-2
CC(C)N(CC(=O)c1cccs1)Cc1ccccc1	98	1.4	-8	100*
CCN(CC)S(=O)(=O)c1ccc2c(c1)nc(CC(=O)O)n2C	81*	0.5	-21	94*
O=c1cc(-c2ccccc2)oc2cc(Cl)ccc12	.	-0.75	.	.
CCOC(=O)c1c(-c2ccccc2Cl)csc1NC(=O)CC	100	-0.15	.	24
SMILES	PV pol inh	AID504770	Mtb MenB inh	Mtb MbtI inh
COC(=O)c1sc(NC(=O)C(F)(F)F)c(C(=O)OC)c1C	104	-0.55	0	17
CCOc1ccccc1NC(=O)Cn1c(CC)nc2ccccc21	100	-0.45	.	-4
Cc1nn(-c2ccccc2)c2c1P(=S)(N1CCOCC1)N(C)C(c1ccccc1)=N2 (configuration not stated)	82*	-0.5	-5	80
CN(C)CCC(=O)c1ccc2c(c1)OCO2	102	-0.25	19	62
OCCSc1n[nH]c(-c2ccccc2)n1	100	0.15	6	-38
C#CCSc1n[nH]c(-c2ccccc2)n1	102	0.6	-14	83*
COCc1cc(C)nc2sc3c(=O)[nH]c(-c4ccccc4O)nc3c12	100	-0.65	4	.
S=c1nc(-c2ccccc2)[nH]n1CN1CCc2ccccc2C1	99	1.9	-13	96*
N#Cc1cc2c([nH]c1=S)CCCC2	98	-0.1	-217	102*
CCOc1ccc(NC2=CC(=O)C=CC2=O)cc1	100	0.9	.	98*
CN(C)S(=O)(=O)N=C1C=CC(=NS(=O)(=O)N(C)C)C=C1	88*	-0.15	-3	10
Cc1ccc(C)c(OCCC(=O)N=c2sccn2C)c1	102	0.55	-5	2
Cc1cccc(NC(=O)c2c(NC(=O)c3ccccc3)sc3c2CCC3)c1	104	.	.	.
COc1ccccc1C(=O)CN1CCCCC1C (configuration not stated)	107	0.5	-21	-2
O=C1NCC(O)=C1/C=N/Nc1ccccc1	103	-4*	0	45
Cn1nnnc1SCC(=O)N1c2ccccc2Sc2ccccc21	104	0.2	-24	-9
CS(=O)(=O)Nc1ccc(C(=O)NCc2ccccc2)cc1	104	-0.15	-1	-17
CCn1c(C(C)Oc2ccc(Cl)cc2)n[nH]c1=S (configuration not stated)	103	1.7	-16	89*
CC1(C)CC2(CCO1)OC(=O)CC2C#N (configuration not stated)	103	1	-70	-10
O=C1CSC(=S)N1Nc1ccccc1	105	-4	-59	76*
CNc1nc(SCC(=O)OC)nc(N2CCOCC2)n1	104	1.1	56*	3
Cc1ccccc1-c1ocnc1C(=O)Nc1cccnc1	102	1.5	30*	4
O=c1[nH]cnc2sc3c(c12)CCCC3	101	1.2	34*	29
CSc1s[nH]c(=O)c1C#N	86*	-1	9	.
Cc1cccc(C(=O)Nc2nccs2)c1	.	-3.1*	.	.
SMILES	PV pol inh	AID504770	Mtb MenB inh	Mtb MbtI inh
CC(C)C(Sc1nnc(-c2ccccc2)n1-c1ccccc1)C(=O)NC(N)=O (configuration not stated)	103	-0.4	-14	4
CCCN1CCc2c(C)c(C#N)c3nc4ccccc4n3c21	94	-0.55	-2	-7
Cc1nn2c(c1-c1ccccc1)NC(C(F)(F)F)(C(F)(F)F)NC2=O	106	-0.15	3	.
O[N+]1=CC=CCC1=S.On1ccccc1=S.[Zn]	101	-4*	2	15
COc1ccc(CCNC(=O)Cn2cnc3c(cnn3-c3ccccc3)c2=O)cc1OC	.	-3.6*	.	.
COc1ccc2o/c(=N\O)c(C(N)=O)cc2c1	102	1.4	-81	102*
O=C(CCS(=O)(=O)c1ccccc1)N(Cc1ccccn1)c1nc2ccccc2s1	104	1.4	-6	71*
Oc1cc(CN2CCCCCC2)c(O)cc1CN1CCCCCC1	.	-0.7	.	.
CCn1cc(C(=O)O)c(=O)c2cc(F)c(NN3C(=O)CSC3c3ccccc3Cl)cc21 (configuration not stated)	123	-1.5	-15	.
COc1cc(C2CC(=O)N3CN(Cc4ccccc4)CSC3=C2C#N)cc(Br)c1O (configuration not stated)	101	0.3	-13	53
O=C(COC(=O)c1ccc2c(c1)OCO2)NC12CC3CC(CC(C3)C1)C2	105	0	-27	16
Cc1ccccc1N1C(=O)C(O)C(O)C1=O (configuration not stated)	.	0.3	.	-6
COc1ccccc1Nc1nn2c(=O)c3ccc(C(=O)NCCCOC(C)C)cc3nc2s1	110	.	.	.
COc1ccccc1N1CCN(C(=O)c2nc(-c3ccc(C)cc3)n3c2CCCCC3)CC1	109	.	.	.
c1ccc(CN(CCN(Cc2ccccn2)Cc2ccccn2)Cc2ccccn2)nc1	104	.	30*	-14
Cc1ccc(N2C(=O)N(c3ccccc3)C(=N)C2=S)cc1Cl	68*	-0.95	2	45
O=C1C=C2C3CCN(CC3)C2CC1 (configuration not stated)	103	-0.3	-14	-22
CC(C)Cc1csc2ncnc(NCCO)c12	88*	0.1	1	2
